Screens deposited in PubChem by several laboratories.
Only some compounds are listed: those with a hit (about 4.2% of all), similar ones and a draw of the others.
DAX1 inh = blocks DAX1 repression of SF-1 activated StAR promoter. 370,000 tested, 1.1% active. AID 652010. inhibition, % at 6.8 µM. HEK293T StAR-luciferase reporter, SF-1/DAX-1 repression relief;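 active means inhibition above the mean over all tested compounds plus 3 SD, cut at about 3.6% in these data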;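 further: 0% = DAX-1 cells with DMSO and 100% = cells lacking DAX-1 with DMSO; higher inhibition means more luminescence from relief of DAX-1 repression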
hcDAF-12 act = H. contortus DAF-12 activation, primary screen; HEK293 hcDAF-12 lit1-tk-luc reporter, luminescence; 0% DMSO, 100% Δ7-dafachronic acid; activation, % at 6.8 µM; 370,000 tested, 1.4% active; AID 652067;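 active means activation above the mean of all tested compounds plus 3 SD, cut at about 5.5% in these data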;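 further: 100% = response to 3 µM Δ7-dafachronic acid high control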
esBAF inh = SWI/SNF esBAF complex inhibition; mouse ES cells, Bmi1-luciferase knock-in reporter, 24 h; 100% = twice the neutral-well signal; 350,000 tested, 2% active; reporter increase, % at 12.5 µM; in the data active means activation above about 40%;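 further: 0% = median of the plate's neutral control wells and 100% = double that signal; a rise in the Bmi1 reporter signal indicates esBAF inhibition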
Wnt bcat act = activates Wnt/beta-catenin signaling in a reporter cell assay. activation, % at 9.35 µM. 300,000 tested, 1.2% active. activator, plate reader. AID 743398; in the data active means activation above about 30%, passing the limit was not always enough;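 further: 0% = neutral control wells and 100% = positive control wells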
hgDAF12 agonist = hgDAF-12 agonism, primary luciferase screen. activation, % at 6.8 µM. AID 687014. HEK293 GAL4-hgDAF12 UAS-luciferase reporter, agonist luminescence; normalized to butyrate control. 370,000 tested, 1.8% active;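 active means activation above a cutoff set at the mean of all screened compounds plus 3 SD, cut at about 10% in these data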;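 further: 0% = DMSO wells and 100% = sodium butyrate wells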
ssDAF-12 act = activates DAF-12 receptor from parasite S. stercoralis; HEK293 ssDAF-12/GRIP1 lit1-tk-luc reporter, luminescence; % of 3 µM dafachronic acid response; activation, % at 6.8 µM; 370,000 tested, 1% active; AID 652126;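 active means activation above the mean over all tested compounds plus 3 SD, cut at about 0.9% in these data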;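 further: 0% = DMSO-only wells and 100% = 3 µM delta7-dafachronic acid wells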
DAX1 inh confirm = NR0B1 (human) inhibition, confirmation | shares compounds with DAX1 inh | HEK293T StAR-promoter luciferase reporter, SF-1/DAX-1 repression | inhibition, % at 6.8 µM | 2,400 tested, 87% active | AID 652134;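 active means inhibition above the average of every tested compound plus 3 SD, cut at about 3.8% in these data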;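 further: 0% = DAX-1 cells with DMSO and 100% = no DAX-1 control cells with DMSO; active compounds raise luminescence by relieving repression of the StAR reporter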
Target sequence (P51843 whole entry, looked up): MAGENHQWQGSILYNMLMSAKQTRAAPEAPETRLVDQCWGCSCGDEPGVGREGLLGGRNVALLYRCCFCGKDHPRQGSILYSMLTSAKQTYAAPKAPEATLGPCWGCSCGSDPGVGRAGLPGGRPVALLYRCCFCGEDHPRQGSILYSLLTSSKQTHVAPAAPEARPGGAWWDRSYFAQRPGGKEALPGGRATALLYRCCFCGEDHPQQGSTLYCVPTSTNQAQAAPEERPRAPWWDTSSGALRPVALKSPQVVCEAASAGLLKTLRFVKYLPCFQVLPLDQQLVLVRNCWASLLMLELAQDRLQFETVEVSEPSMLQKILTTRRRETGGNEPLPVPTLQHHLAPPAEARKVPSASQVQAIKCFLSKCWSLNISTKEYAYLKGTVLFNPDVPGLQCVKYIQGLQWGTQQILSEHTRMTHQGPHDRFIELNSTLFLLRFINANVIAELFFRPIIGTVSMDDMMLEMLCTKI
SF1 mutant ctr = nonselective inhibitor or artifact in SF-1 mutant DAX1 counter-screen; shares compounds with DAX1 inh; HEK293 StAR-luciferase, SF-1 AF2 mutant, luminescence; inhibition, % at 6.8 µM; 2,400 tested, 78% active; AID 652136;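 active means inhibition above the mean of all tested compounds plus 3 SD, cut at about 3% in these data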;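 further: 0% = DAX-1 transfected cells with DMSO and 100% = cells without DAX-1 with DMSO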
Starred values were filed as active, the others as inactive; ? = inconclusive; . = no result shown.

SMILES	DAX1 inh	hcDAF-12 act	esBAF inh	Wnt bcat act	hgDAF12 agonist	ssDAF-12 act	DAX1 inh confirm	SF1 mutant ctr
COc1ccc(/C(N)=N/OC(=O)c2cccs2)cc1OC	8.3*	0.4	.	7.8	7.9	-1.1	6.2*	6.1*
N/C(=N\OC(=O)c1cccc(C(F)(F)F)c1)c1cnccn1	5.2*	4.3	29.5	22.5	11.0*	0.0	7.3*	5.9*
CCOC(=O)c1c(C)[nH]c(C(=O)NNC(=O)c2ccccc2F)c1C	5.1*	2.1	34.9	-0.9	9.7	-0.9	8.3*	6.5*
COc1ccc(C)cc1NC(=O)C1CC1c1ccccc1 (configuration not stated)	0.5	-1.4	.	1.3	4.9	-2.0	.	.
C[C@H]1CN([C@@H](C)CO)C(=O)c2cccc(NS(=O)(=O)c3ccc(F)cc3)c2O[C@@H]1CN(C)S(=O)(=O)c1cccs1	.	.	-2.7	.	.	.	.	.
COc1cc(Cl)ccc1OCc1cc(C(=O)N2C[C@@H]3CCC[C@H]2C3)no1	5.2*	4.3	92.1*	38.3*	8.8	-0.2	7.5*	4.9*
COc1cc(-c2cnc3c(NC=O)cc(-c4ccc(C)cc4)cn23)cc(OC)c1OC	11.0*	-2.4	-13.0	.	-2.6	-0.5	21.4*	-6.8
C[C@H]1CN([C@@H](C)CO)C(=O)Cc2cc(NC(=O)c3ccncc3)ccc2O[C@H]1CN(C)CC1CC1	.	.	-2.3	.	.	.	.	.
COc1cc(Cl)ccc1OCc1cc(C(=O)N2C[C@H]3CC[C@H]2C3)no1	5.5*	2.2	63.4*	-1.2	7.9	0.1	4.7*	4.0*
CC(=O)Nc1ccc(NC(=O)COc2ccc3c(c2)CCC3)cc1	0.2	0.2	.	0.2	-0.6	-1.3	.	.
C[C@@H]1CN([C@H](C)CO)C(=O)Cc2cc(NC(=O)Cc3ccccc3)ccc2O[C@@H]1CN(C)Cc1ccc(C(F)(F)F)cc1	.	.	-0.3	.	.	.	.	.
Cc1cc(C)n2ncc(C(=O)NCc3ccc(Cl)cc3)c2n1	-0.7	-1.9	-1.7	0.0	-3.9	-1.6	.	.
Cc1sc2nc(SCC(=O)Nc3ccc(Cl)c(C(=O)O)c3)[nH]c(=O)c2c1C	6.0*	5.3	-3.1	?	17.1*	0.7	12.3*	9.5*
CN(C)c1ccc(NC(=O)c2cnsn2)cc1	6.3*	3.5	-45.2	1.7	10.4	-0.5	7.4*	1.7
Cc1ccc(C=Nc2ccccc2C(N)=O)o1	0.6	2.5	.	0.3	-0.1	-1.1	.	.
Cc1cc(NC(=O)COc2ccc3ccccc3c2Br)no1	6.0*	3.0	?	40.2*	9.2	-0.7	5.6*	6.0*
C[C@@H]1CCCCO[C@H](CN(C)S(=O)(=O)c2cn(C)cn2)[C@H](C)CN([C@@H](C)CO)C(=O)c2cc(NC(=O)NC3CCCCC3)ccc2O1	.	.	-6.6	.	.	.	.	.
COC(=O)c1ccc2nc(-c3ccccc3)c(Cc3ccccc3OC)n2c1	4.8*	2.0	20.7	3.9	2.0	0.8	2.0	1.8
CCN1CCc2c(sc(NC(=O)c3ccc(S(=O)(=O)N4CC(C)OC(C)C4)cc3)c2C(N)=O)C1 (configuration not stated)	4.8*	-1.4	0.0	-1.2	2.5	-1.3	2.0	3.7*
Cc1cccc(C(=O)NNC(=O)C2CCCCC2)c1O	4.6*	0.3	.	-3.8	1.4	-1.1	1.6	1.1
COc1cccc(S(=O)(=O)N[C@H]2CC[C@H](CCn3cc(-c4ccc(F)cc4)nn3)O[C@@H]2CO)c1	.	.	-14.7	.	.	.	.	.
C[C@@H]1CN([C@H](C)CO)C(=O)Cc2cc(NC(=O)Nc3ccccc3)ccc2O[C@@H]1CN(C)Cc1ccc(C(=O)O)cc1	.	.	2.4	.	.	.	.	.
C=CCn1c(-c2csc(-c3ccccc3)n2)n[nH]c1=S	0.0	-0.8	5.8	1.4	1.8	-0.9	.	.
Clc1ccc(-c2nc3ccc(Br)cn3c2Cc2ccsc2)cc1	5.2*	2.5	16.6	11.8	7.8	0.6	5.2*	2.1
